# Assay outcomes as filed in PubChem BioAssay.
# Sampled rows, rich in hits. Any-hit rate of the full collection: about 7.1%.
# MCF10A rerep: inducers of DNA re-replication in MCF 10A breast cells. MCF 10A DNA re-replication, Hoechst nuclear intensity, 48 h. Potency, µM (titrated, usually from 46.1 µM), actives largely listed as activators. hit rate 2.9% among 350,000. AID 624296; note: nearly all actives have a fitted effect of over 50% in size
# ELG1 DNA repair: blocks ELG1-dependent DNA repair in HEK293T cells | HEK293T ELG1-luciferase reporter, luminescence, 16 h; DNA damage induced by 5-fluorouridine | Potency, µM (top dose mostly 46.1 µM), usual class: inhibitors | hit rate 2.3% among 330,000 | AID 504467; note: nearly all actives have a fitted effect of over 55% in size
#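 Quantitative HTS, concentration-response format. 2,000 cells/well co-treated with 5-fluorouridine and compound, 16 hr in 5% CO2 at 37 °C; ONE-Glo luminescence read after 30 min.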
# AT treatment: potential ataxia-telangiectasia treatments restoring KAP-1 phosphorylation; F2112 A-T fibroblasts, KAP-1 phosphorylation AlphaLISA; neocarzinostatin DNA damage 30 min before lysis; hit rate 0.19% among 320,000; Potency, µM (top dose mostly 57.5 µM), actives largely listed as activators; note: nearly all actives have a fitted effect of over 45% in size
#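 hTERT-immortalized A-T patient fibroblasts (F2112), 500 cells/well in OPTI-MEM, 1% FBS, got compounds for 60 min, then NCS for 30 min at 37C. Lysates were then assayed for phospho-KAP-1 by AlphaLISA (anti-pKAP1 donor, anti-KAP1 acceptor beads), 6 hr at 25C.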
# SW480 rerep: induces DNA re-replication in SW480 colon adenocarcinoma cells | SW480 DNA re-replication, Hoechst DNA content imaging, 48 h | Potency, µM (series often up to 46.1 µM), usual class: activators | hit rate 1.8% among 340,000 | AID 624297; note: nearly all actives have a fitted effect of over 55% in size
#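 Compounds, transferred as 23 nL by pin tool, were incubated with cells for 48 hr; DNA content per nucleus was then quantified by Hoechst staining and fluorescence plate imaging.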
# p53 reactivator: re-activators of mutant p53 | H1299 p53-A138V BP100-luciferase reporter, luminescence, 24 h | Potency, µM (series often up to 92.2 µM), actives largely listed as activators | hit rate 0.063% among 320,000 | AID 504706; note: nearly all actives have a fitted effect of over 45% in size
#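 H1299 (p53-null), stable ts p53-A138V + BP100-Luc; 1000 cells/well, Opti-MEM/10% FBS; cpd 4 pt, 1:5; 24 h, 37 deg C, 5% CO2; detection reagent 10 min RT; luminescence.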
# ELG1 genotox: induces genotoxicity in HEK293T cells with luciferase-tagged ELG1; AID 504466; Potency, µM (titrated, usually from 46 µM), hits mostly activators; hit rate 1.3% among 330,000; HEK293T ELG1-luciferase reporter, luminescence, 16 h; note: nearly all actives have a fitted effect of over 60% in size
#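 HEK293T cells expressing luciferase-tagged ELG1 were exposed to compound or DMSO vehicle for 16 hr at 37 °C and 5% CO2. Luciferase activity was then measured with ONE-Glo after 30 min at room temperature.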
# A number is an active result; i = inactive; ? = inconclusive; nt = no result given; [ ] = dose if it differs, or a comment. Calls come from the whole dose curve; as a rule, active = well fitted curve in the direction sought with a large enough effect; inconclusive = small, poorly fitted or top-dose-only effect, or another doubt; inactive = no such curve, though single readings can be large; an effect the other way counts as inactive or inconclusive.
SMILES,MCF10A rerep,ELG1 DNA repair,AT treatment,SW480 rerep,p53 reactivator,ELG1 genotox
Cc1c(-c2ccccc2)oc2c(C(=O)OCC(=O)Nc3ccc(F)cc3)cccc2c1=O,i,10.3µM,i,i,i,i
C=CCNc1nc(NCC)nc(N2CCOCC2)n1,i,i,i,i,i,i
Cc1ccc(NC(=O)Nc2ccccc2)cc1[N+](=O)[O-],i,?,i,i,?,i
Cc1ccccc1C1=NC(c2ccc(F)cc2F)ON1 (stereo unspecified),i,?,i,i,?,11µM
O=C(O)c1cc(Nc2nc(N3CCOCC3)nc(N3CCOCC3)n2)ccc1Cl,i[0.0737 µM],i,i,i,i,i
Cc1ccccc1-c1noc(CCC(=O)NCc2ccco2)n1,i,i,i,i[9.22 µM],i,i
CC(C)CN1CCNC(=O)C1CC(=O)NCc1cnn(-c2cccc(F)c2)c1 (stereo unspecified),i,?,i,i,i,i
C=CCc1c(C)nc2cc(-c3ccc(C)cc3)[nH]n2c1=O,i,?,i,i,nt,1.8µM
CCOC(=O)CC1CCCCN1C(=O)c1cc(COc2cccc3cnccc23)on1 (stereo unspecified),?,?,i,i,i,i
CSc1ccccc1OCc1cc(C(=O)N2CCc3c(Cl)cccc3C2)no1,i,i,i,i,i,i
Cc1onc(-c2c(Cl)cccc2Cl)c1C(O)c1ccccc1 (stereo unspecified),i,i,i,i,i,i
CC(C)Cn1c(SC(C)C(=O)NCC2CCCO2)nc2ccc(Cl)cc2c1=O (stereo unspecified),i,i,i,i,i,i
Cc1cccc(NC2=C/C(=N/S(=O)(=O)c3cccs3)c3ccccc3C2=O)c1,2.9µM,4.1µM,i,?,i,i
COc1ccccc1N1CCN(C(=O)CNC(=O)c2ccc(Cl)cc2Cl)CC1,i,?,i,i,i,i
Nc1ccc(Sc2cc(Cl)nc(N)n2)cc1,nt,i,i,nt,i,i
COc1ccc(Cl)cc1NC(=S)NCCSc1ccc(C)cc1,23.1µM,i,i,i,?,i
CN1C(=O)C(C)(C)c2cc(S(=O)(=O)N3CCCC(C(=O)NCc4ccc(Cl)cc4)C3)ccc21 (stereo unspecified),i,14.6µM,i,i,nt,i
O=C(Nc1ccc(Cl)c(S(=O)(=O)N2CCOCC2)c1)c1ccc2c(c1)OCO2,?,6.5µM,i,i,i,i
COC(=O)c1cc(Cl)c(NC(=O)/C=C/c2ccc(Cl)cc2)cc1OC,?,i,i,?,i,i
CN(C)c1ccc(-c2nc3ccccc3c(=O)[nH]2)cc1,i,?,i,i,i,0.82µM
O=S(=O)(c1ccc2c(c1)OCCO2)N1CCC(c2nc3ccccc3[nH]2)CC1,i,?,i,i,i,i
NC1=NC[C@H](c2ccccc2)N1CCCCC1CCCCC1,i,i,i,i,i,i
Cc1cccn2cc(-c3ccc(F)cc3)nc12,i,?,i,i,nt,0.92µM
O=S(=O)(c1ccc2c(c1)OCCO2)N1CCC(c2nc3ccc(Cl)cc3[nH]2)CC1,?,18µM,i,i,i,i
Cc1cc(NC(=O)c2cc([N+](=O)[O-])ccc2Cl)no1,?,i,i,?,i,i
Cc1cc(NC(=O)COc2ccc(C(C)(C)C)cc2)no1,i,?,i,i,i,i
CCOC(=O)c1ccc(NC(=O)c2nc(S(=O)(=O)Cc3ccccc3)ncc2Cl)cc1,2.91µM,?,i,i,i,i
CCCC[C@@H]1CNC(=S)N1CCC12CC3CC(CC(C3)C1)C2,16µM,i,i,i,i,i
COc1ccc(Nc2ccc3c(c2)=NC2(CCCCC2)[N+]=3[O-])cc1,13µM,?,i,4µM,i,i
C=C1CC[C@H](O)C/C1=C/C=C1\CCC[C@]2(C)[C@@H]([C@H](C)CC[C@@H](O)C(C)(C)O)CC[C@@H]12,?,nt,nt,i,nt,nt
